Results filed as inconclusive are left out. The source made the active and inactive calls. Unless noted, calls follow the shape of the dose curve; as a rule, active = well fitted curve in the direction sought with a large enough effect in the repeat runs; inconclusive = weak or mixed curves; inactive = no such curve, though single readings can be large; an effect the other way counts as inactive or inconclusive.
What was measured:
[1] = qHTS assay for small molecule agonists of the p53 signaling pathway (AID 651631; calls by dose curve; also: nearly all actives have a fitted effect of over 15% in size)
Summary of the method: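 HCT-116 cells carrying a beta-lactamase reporter under p53 response elements were dosed with compound for 16 h at 37 °C. LiveBLAzer B/G FRET substrate was then added for 2 h at room temperature, and fluorescence intensity was read to detect pathway agonism.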

[2] = qHTS assay for small molecule agonists of the p53 signaling pathway - cell viability (AID 651633; calls by dose curve;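 also: p53RE-bla HCT reporter cells with a stable beta-lactamase p53 reporter; series mostly up to about 83 µM; nearly all actives have a fitted effect of over 30% in size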)
Summary of the method: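 p53RE-bla cells, seeded at 4,000 per well and rested 5 h at 37 C/5% CO2, received compounds in DMSO for 16 h at 37 C. CellTiter-Glo was then added, and luminescence was read after 30 min at room temperature to gauge cytotoxicity.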

[3] = qHTS assay for small molecules that induce genotoxicity in human embryonic kidney cells expressing luciferase-tagged ATAD5 - cell viability (AID 651634; calls by dose curve; also: nearly all actives have a fitted effect of over 25% in size)
Summary of the method: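 HEK293T ATAD5-luc cells, 2,000/well; compound 15.5 hr, 37C/5% CO2; CellTiter-Fluor 30 min, 37C; fluorescence read.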

[4] = qHTS assay for small molecule disruptors of the mitochondrial membrane potential (AID 720635); also: potency is read from the fitted curve at half-maximal effect
Summary of the method: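 HepG2 cells (2,000/well) attached overnight at 37C, then took compound for 1 hr at 37C, 5% CO2. Mito-MPS dye was added for 30 min; fluorescence was read at 490/535 nm (monomers) and 540/590 nm (aggregates).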

[5] = qHTS assay to test for compound auto fluorescence at 590 nm (red) in HepG2 cells (AID 720674)
Summary of the method: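 Intrinsic compound fluorescence in the red window (Ex/Em 540/590 nm) is measured in attached HepG2 cells exposed for 1 hr, DMSO vehicle as baseline, benchmarked to Rose Bengal sodium.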

[6] = qHTS assay to test for compound auto fluorescence at 535 nm (green) in HepG2 cells (AID 720675)
[7] = qHTS assay to test for compound auto fluorescence at 460 nm (blue) in HEK293 cells (AID 720678)
Summary of the method: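 Blue-channel (Ex/Em 405/460 nm) intensity measured in HEK293 cultures after overnight compound exposure at 37C; signal expressed relative to triamterene. Cells plated 2,000 per well in 10% dialyzed FBS medium and allowed 4-5 hr to attach.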

[8] = qHTS assay to test for compound auto fluorescence at 590 nm (red) in HEK293 cells (AID 720679)
Summary of the method: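 Red-channel autofluorescence (Ex/Em 540/590 nm; Rose Bengal sodium reference) was measured after overnight 37C, 5% CO2 exposure of attached HEK293 cells, 2,000 per well in medium with 10% dialyzed FBS.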

[9] = qHTS assay to test for compound auto fluorescence at 535 nm (green) in HEK293 cells (AID 720680)
[10] = qHTS assay to test for compound auto fluorescence at 460 nm (blue) in HEK293 cell free culture (AID 720681)
Summary of the method: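 Test compounds were pinned into cell-free culture medium (DMEM with 10% FBS) and fluorescence was read directly at Ex/Em 405/460 nm. Signals were expressed as fluorescence equivalents of triamterene, with DMSO vehicle as control.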

[11] = qHTS assay to test for compound auto fluorescence at 535 nm (green) in HEK293 cell free culture (AID 720682)
Summary of the method: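 Green-label autofluorescence (485 nm excitation, 535 nm emission) measured on compound added to cell-free culture medium (DMEM, 10% FBS). Output is expressed relative to fluorescein.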

[12] = qHTS assay to test for compound auto fluorescence at 590 nm (red) in HEK293 cell free culture (AID 720683)
Summary of the method: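 Tox21 10K library compounds were pinned into cell-free DMEM with 10% FBS and fluorescence was read at excitation 540 nm. Activity is expressed as Rose Bengal sodium equivalency.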

[13] = qHTS assay to test for compound auto fluorescence at 590 nm (red) in HepG2 cell free culture (AID 720684)
Summary of the method: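 Readout: intrinsic compound fluorescence at 590 nm emission after 540 nm excitation, scaled to Rose Bengal sodium. Matrix was cell-free MEM with 10% FBS; DMSO vehicle wells served as control.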

[14] = qHTS assay to test for compound auto fluorescence at 460 nm (blue) in HepG2 cell free culture (AID 720685)
Summary of the method: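 Cell-free plates of MEM plus 10% FBS received 23 nL compound or DMSO vehicle; blue-channel (405/460 nm) intensity scored against triamterene as reference fluorophore.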

[15] = qHTS assay to test for compound auto fluorescence at 535 nm (green) in HepG2 cell free culture (AID 720686)
[16] = qHTS assay to test for compound auto fluorescence at 460 nm (blue) in HepG2 cells (AID 720687)
Summary of the method: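 Cells (2,000/well in MEM with 10% FBS) attached overnight at 37 C, then were exposed to compound or DMSO for 1 hr at 37 C, 5% CO2. Fluorescence read at Ex/Em 405/460 nm, expressed as triamterene-equivalent signal.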

[17] = qHTS assay for small molecule disruptors of the mitochondrial membrane potential - cell viability (AID 720634; calls by dose curve;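 also: human HepG2 liver cancer cells; series mostly up to about 83 µM; nearly all actives have a fitted effect of over 20% in size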)
Summary of the method: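 Luminescence from CellTiter-Glo (ATP content) gave viability in HepG2 cells, read in the same wells as the MMP dye assay after 1 hr compound exposure at 37 C.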

[18] = target: Glucocorticoid receptor (Homo sapiens) (UniProt P04150); assay: qHTS assay to identify small molecule agonists of the glucocorticoid receptor (GR) signaling pathway (AID 720691; active = well fitted activation curve with a large enough effect in the signal ratio in the repeat runs, not every such curve was filed as active; the % refers to the signal ratio)
Chain of Glucocorticoid receptor (Homo sapiens) (P04150 whole entry, looked up): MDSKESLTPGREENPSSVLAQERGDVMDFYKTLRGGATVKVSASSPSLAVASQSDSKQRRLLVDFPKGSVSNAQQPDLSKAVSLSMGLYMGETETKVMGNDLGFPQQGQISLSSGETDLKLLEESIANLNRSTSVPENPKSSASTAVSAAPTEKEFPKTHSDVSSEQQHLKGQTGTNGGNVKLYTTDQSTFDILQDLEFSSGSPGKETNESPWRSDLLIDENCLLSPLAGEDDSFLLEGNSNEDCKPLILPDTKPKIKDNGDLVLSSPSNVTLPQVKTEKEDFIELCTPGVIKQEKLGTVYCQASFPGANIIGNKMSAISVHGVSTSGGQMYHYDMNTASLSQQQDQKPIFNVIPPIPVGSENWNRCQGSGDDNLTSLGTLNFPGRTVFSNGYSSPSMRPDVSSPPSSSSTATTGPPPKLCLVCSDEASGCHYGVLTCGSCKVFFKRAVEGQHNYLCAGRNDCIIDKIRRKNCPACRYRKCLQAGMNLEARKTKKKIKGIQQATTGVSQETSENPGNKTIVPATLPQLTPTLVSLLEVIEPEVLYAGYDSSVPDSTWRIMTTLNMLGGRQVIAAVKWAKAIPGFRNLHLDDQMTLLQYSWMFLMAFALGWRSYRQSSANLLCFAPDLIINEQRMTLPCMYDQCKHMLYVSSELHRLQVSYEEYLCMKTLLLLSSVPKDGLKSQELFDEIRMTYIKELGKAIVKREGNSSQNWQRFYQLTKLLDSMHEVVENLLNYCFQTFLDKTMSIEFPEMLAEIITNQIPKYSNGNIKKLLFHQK
Summary of the method: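 HeLa GR-bla reporter line; cells pre-incubated 4 h, compound in DMSO 18 h at 37 C; LiveBLAzer B/G FRET substrate 2 h RT; fluorescence intensity read-out.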

[19] = target: Glucocorticoid receptor (Homo sapiens) (UniProt P04150); assay: qHTS assay to identify small molecule antagonists of the glucocorticoid receptor (GR) signaling pathway (AID 720692; active = well fitted inhibition curve with a large enough effect in the signal ratio in the repeat runs, not every such curve was filed as active; the % refers to the signal ratio)
Summary of the method: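 Read-out: beta-lactamase FRET substrate fluorescence, 2 h at room temperature, in HeLa cells stably carrying a GRE-driven bla reporter. Compounds were co-incubated with 5 nM dexamethasone agonist (final) for 18 h at 37 C.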

[20] = qHTS assay for small molecules that induce genotoxicity in human embryonic kidney cells expressing luciferase-tagged ATAD5 (AID 651632); also: nearly all actives have a fitted effect of over 15% in size
Summary of the method: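 Luminescence read-out: after 16 hr compound exposure at 37C, ATAD5-luciferase HEK293T cells received Amplite, 30 min RT, then CCD imaging. A rise in signal marks genotoxic stress.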
% is scaled to controls: 0 for no effect and ±100 for the full control effect.

NCc1ccc(S(N)(=O)=O)cc1
inactive: outcome [1] | outcome [2] | Potency [3] | Potency [4] | fluorescence, relative to Rose Bengal [5] -0.36% [at 18.6 µM] | fluorescence, % of fluorescein control [6] -0.119% [at 18.6 µM] | fluorescence, % of triamterene [7] 0.204% [at 18.6 µM] | fluorescence, % of fluorescent control [8] -0.0605% [at 18.6 µM] | fluorescence, % of fluorescein [9] 0.0433% [at 18.6 µM] | fluorescence, % of fluorescent control [10] 0.104% [at 18.6 µM] | activity change [11] -0.0097% [at 18.6 µM] | fluorescence, % of fluorescent control [12] 0.469% [at 18.6 µM] | fluorescence, % of Rose Bengal [13] 0.496% [at 18.6 µM] | fluorescence, % of fluorescent control [14] 0.0628% [at 18.6 µM] | fluorescence, % of fluorescein control [15] 0.0245% [at 18.6 µM] | fluorescence, % of fluorescent control [16] 0.0103% [at 18.6 µM]

CCCCCCC1(C)CCC(=O)O1 (stereo not drawn)
inactive: outcome [1] | outcome [2] | Potency [3] | outcome [17] | outcome [5] | outcome [6] | outcome [7] | outcome [8] | outcome [9] | outcome [10] | outcome [11] | outcome [12] | outcome [13] | outcome [14] | outcome [15] | outcome [16]

N#Cc1cscn1
inactive: outcome [1] | outcome [2] | Potency [3] | Potency [4] | outcome [5] | outcome [6] | outcome [7] | outcome [8] | outcome [9] | outcome [10] | outcome [11] | outcome [12] | outcome [13] | outcome [14] | outcome [15] | outcome [16]

NCCOCCN
inactive: outcome [1] | outcome [2] | Potency [3] | outcome [5] | outcome [6] | outcome [7] | outcome [8] | outcome [9] | outcome [10] | outcome [11] | outcome [13] | outcome [14] | outcome [15] | outcome [16]

CC(=O)OC1CCCCC1C(C)(C)C (stereo not drawn)
inactive: outcome [1] | outcome [2] | Potency [3] | outcome [17] | Potency [4] | outcome [5] | outcome [6] | outcome [7] | outcome [8] | outcome [9] | outcome [10] | outcome [11] | outcome [12] | outcome [13] | outcome [14] | outcome [15] | outcome [16] | Potency [18]

Cc1ccc2c(c1)C(=O)c1ccccc1C2=O
inactive: outcome [1] | outcome [2] | Potency [3] | outcome [5] | outcome [6] | outcome [7] | outcome [8] | outcome [9] | outcome [10] | outcome [11] | outcome [12] | outcome [13] | outcome [14] | outcome [15] | outcome [16] | Potency [18]
active: Potency [4] 6.09 µM

CCCCOCC(C)O (stereo not drawn)
inactive: outcome [1] | outcome [2] | Potency [3] | outcome [17] | outcome [5] | outcome [6] | outcome [7] | outcome [8] | outcome [9] | outcome [10] | outcome [11] | outcome [12] | outcome [13] | outcome [14] | outcome [15] | outcome [16] | outcome [19]

CC(=O)c1cc(C)oc1C
inactive: outcome [1] | outcome [2] | Potency [3] | outcome [17] | outcome [5] | outcome [6] | outcome [7] | outcome [8] | outcome [9] | outcome [10] | outcome [11] | outcome [13] | outcome [14] | outcome [15] | outcome [16] | Potency [18]

CC(C)=CCC/C(C)=C/COC=O
inactive: outcome [1] | outcome [2] | outcome [17] | Potency [4] | outcome [5] | outcome [6] | outcome [7] | outcome [8] | outcome [9] | outcome [10] | outcome [11] | outcome [12] | outcome [13] | outcome [14] | outcome [15] | outcome [16]

CC(=O)CC(=O)Nc1ccc(C)cc1C
inactive: outcome [1] | outcome [2] | Potency [3] | outcome [17] | outcome [5] | outcome [6] | outcome [7] | outcome [8] | outcome [9] | outcome [10] | outcome [11] | outcome [12] | outcome [13] | outcome [14] | outcome [15] | outcome [16] | Potency [18] | outcome [19]

CC(O)COC(C)(C)C (stereo not drawn)
inactive: outcome [1] | outcome [2] | Potency [3] | outcome [17] | outcome [5] | outcome [6] | outcome [7] | outcome [8] | outcome [9] | outcome [10] | outcome [11] | outcome [12] | outcome [13] | outcome [14] | outcome [15] | outcome [16] | Potency [18]

CCCC(CC)c1ccccc1 (stereo not drawn)
inactive: outcome [1] | outcome [2] | Potency [3] | outcome [17] | outcome [5] | outcome [6] | outcome [7] | outcome [8] | outcome [9] | outcome [10] | outcome [13] | outcome [14] | outcome [15] | outcome [16] | Potency [18] | outcome [19]

CC(=O)OC(C)=O
inactive: outcome [20] | outcome [2] | Potency [3] | outcome [17] | outcome [5] | outcome [6] | outcome [7] | outcome [8] | outcome [9] | outcome [10] | outcome [11] | outcome [12] | outcome [13] | outcome [14] | outcome [15] | outcome [16] | Potency [18]

COc1nc(N)nc2nc[nH]c12
inactive: outcome [20] | outcome [2] | Potency [3] | outcome [17] | outcome [5] | outcome [6] | outcome [7] | outcome [8] | outcome [9] | outcome [10] | outcome [11] | outcome [12] | outcome [13] | outcome [14] | outcome [15] | outcome [16] | Potency [18] | outcome [19]

C=CCOC(=O)CCCCCC
inactive: outcome [20] | outcome [2] | Potency [3] | outcome [5] | outcome [6] | outcome [7] | outcome [8] | outcome [9] | outcome [10] | outcome [11] | outcome [12] | outcome [13] | outcome [14] | outcome [15] | outcome [16] | outcome [19]

— PubChem BioAssay (Tox21)
